Percent Effect data for 12 compounds are collected here from ChEMBL document CHEMBL3988442, “University of Dundee, Small-Polar-MMV Screening Library” (2021).

For part of these data: Results with a measured potency or affinity are listed apart.

Holding throughout (parameters): scale not given: direction of the effect not stated beside the values
The target in assay [1] is Protein translocase subunit SecA (Escherichia coli (strain K12)) (UniProt P10408). In words: Assay to Identify E. coli SecA ATPase Inhibitors. It counts as functional. To be noted: 30 µM.
Assay [2] concerns the target T1, Ubiquitin-activating enzyme e1, putative (Leishmania donovani (strain BPK282A1)) (UniProt E9BSI1).
T1 sequence (whole entry): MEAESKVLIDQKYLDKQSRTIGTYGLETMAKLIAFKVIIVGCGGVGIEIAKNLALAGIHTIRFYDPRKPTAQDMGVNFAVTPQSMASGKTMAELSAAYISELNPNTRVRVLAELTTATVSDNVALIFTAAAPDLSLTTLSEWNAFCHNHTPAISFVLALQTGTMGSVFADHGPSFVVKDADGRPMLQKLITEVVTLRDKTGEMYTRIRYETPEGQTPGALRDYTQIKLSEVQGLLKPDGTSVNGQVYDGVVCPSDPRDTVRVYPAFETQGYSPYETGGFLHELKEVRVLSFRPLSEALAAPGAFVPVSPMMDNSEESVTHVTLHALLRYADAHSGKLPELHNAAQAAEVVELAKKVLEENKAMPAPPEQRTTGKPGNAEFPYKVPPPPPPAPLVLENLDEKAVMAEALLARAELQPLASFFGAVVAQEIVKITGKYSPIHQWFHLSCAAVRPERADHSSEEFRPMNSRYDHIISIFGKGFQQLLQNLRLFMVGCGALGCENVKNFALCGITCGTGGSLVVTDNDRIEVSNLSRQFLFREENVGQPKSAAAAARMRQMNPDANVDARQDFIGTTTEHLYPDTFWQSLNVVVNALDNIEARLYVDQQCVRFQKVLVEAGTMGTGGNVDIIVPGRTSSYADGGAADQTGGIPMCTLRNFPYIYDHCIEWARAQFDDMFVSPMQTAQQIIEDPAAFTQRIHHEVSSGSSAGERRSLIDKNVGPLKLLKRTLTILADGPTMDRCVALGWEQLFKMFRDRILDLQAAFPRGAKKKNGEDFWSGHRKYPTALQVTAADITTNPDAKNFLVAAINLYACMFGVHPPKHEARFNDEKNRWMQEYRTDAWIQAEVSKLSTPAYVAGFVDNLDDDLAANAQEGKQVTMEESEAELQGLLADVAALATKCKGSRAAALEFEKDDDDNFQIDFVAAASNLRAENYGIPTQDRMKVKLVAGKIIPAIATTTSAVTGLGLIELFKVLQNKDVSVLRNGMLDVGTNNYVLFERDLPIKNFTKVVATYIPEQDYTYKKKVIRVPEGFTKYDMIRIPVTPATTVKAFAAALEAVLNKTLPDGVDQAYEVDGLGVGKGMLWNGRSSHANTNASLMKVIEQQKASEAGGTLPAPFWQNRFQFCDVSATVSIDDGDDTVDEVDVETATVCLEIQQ
The assay can be described thus: Leishmania donovani Ubiquitin Activating Enzyme (LdE1). It counts as functional. As to conditions: 30 µM.

Assay [3] has as its target Sialic acid-binding Ig-like lectin 9 (Homo sapiens) (UniProt Q9Y336). The assay can be described thus: Hs-Siglec9 ALPHAscreen SOP 20170721. To be noted: 10 µM. In general terms: Alpha assays give light when donor and acceptor beads are brought close together.
The subject of assay [4] is Trypanosoma cruzi. The assay can be described thus: Trypanosoma cruzi phosphomannomutase and mannose-1-phosphate guanylyltransferase assay. To be noted: 10 µM. It counts as functional.
For assay [5], the target named is T2, Arginase-2, mitochondrial (Homo sapiens) (UniProt P78540).
T2 sequence (whole entry): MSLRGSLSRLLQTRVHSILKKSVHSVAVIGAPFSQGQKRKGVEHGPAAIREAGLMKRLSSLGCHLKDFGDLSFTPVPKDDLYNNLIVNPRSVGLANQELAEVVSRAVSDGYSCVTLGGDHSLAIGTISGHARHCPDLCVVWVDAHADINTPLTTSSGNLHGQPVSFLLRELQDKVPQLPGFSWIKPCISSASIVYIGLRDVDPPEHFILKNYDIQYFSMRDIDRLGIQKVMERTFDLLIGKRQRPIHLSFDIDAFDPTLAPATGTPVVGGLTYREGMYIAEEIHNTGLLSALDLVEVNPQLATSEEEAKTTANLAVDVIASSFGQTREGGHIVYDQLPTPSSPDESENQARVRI
The assay can be described thus: in vitro enzyme assay to detect the production of urea directly proportional to the activity of Arginase II. Note: in the data most compounds retested in dose-response had high values. As to conditions: 33.3 µM. It counts as functional.

For assay [6], the target named is T3, Proteasome subunit beta (Trypanosoma cruzi) (UniProt O96673).
T3 sequence (whole entry): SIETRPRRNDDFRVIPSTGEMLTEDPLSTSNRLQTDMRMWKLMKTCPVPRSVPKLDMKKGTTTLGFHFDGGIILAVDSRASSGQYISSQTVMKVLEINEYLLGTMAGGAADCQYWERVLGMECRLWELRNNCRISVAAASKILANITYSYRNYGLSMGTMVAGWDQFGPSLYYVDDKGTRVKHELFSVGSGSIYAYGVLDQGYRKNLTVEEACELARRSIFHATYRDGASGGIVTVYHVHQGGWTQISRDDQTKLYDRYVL
In words: Trypanosoma cruzi proteasome chymotrypsin-like activity (TcProtChymo) assay. Note: in the data most compounds retested in dose-response had high values. It counts as functional. To be noted: 9.37 µM.

Assay [7] is filed under the species Homo sapiens. The assay can be described thus: To identify inhibition of the IFN signalling (Jak-Stat) pathway via expression of an eGFP reporter gene under the control of an IFN-stimulated response element (ISRE) containing MxA promoter. As to conditions: 30 µM. It counts as functional. (Reporter assays use an easily measured gene product as a stand-in for the process of interest.)

The target of assay [8] is T4, Tyrosyl-tRNA synthetase, putative (Trypanosoma cruzi (strain CL Brener)) (UniProt Q4DSP6).
T4 sequence (whole entry): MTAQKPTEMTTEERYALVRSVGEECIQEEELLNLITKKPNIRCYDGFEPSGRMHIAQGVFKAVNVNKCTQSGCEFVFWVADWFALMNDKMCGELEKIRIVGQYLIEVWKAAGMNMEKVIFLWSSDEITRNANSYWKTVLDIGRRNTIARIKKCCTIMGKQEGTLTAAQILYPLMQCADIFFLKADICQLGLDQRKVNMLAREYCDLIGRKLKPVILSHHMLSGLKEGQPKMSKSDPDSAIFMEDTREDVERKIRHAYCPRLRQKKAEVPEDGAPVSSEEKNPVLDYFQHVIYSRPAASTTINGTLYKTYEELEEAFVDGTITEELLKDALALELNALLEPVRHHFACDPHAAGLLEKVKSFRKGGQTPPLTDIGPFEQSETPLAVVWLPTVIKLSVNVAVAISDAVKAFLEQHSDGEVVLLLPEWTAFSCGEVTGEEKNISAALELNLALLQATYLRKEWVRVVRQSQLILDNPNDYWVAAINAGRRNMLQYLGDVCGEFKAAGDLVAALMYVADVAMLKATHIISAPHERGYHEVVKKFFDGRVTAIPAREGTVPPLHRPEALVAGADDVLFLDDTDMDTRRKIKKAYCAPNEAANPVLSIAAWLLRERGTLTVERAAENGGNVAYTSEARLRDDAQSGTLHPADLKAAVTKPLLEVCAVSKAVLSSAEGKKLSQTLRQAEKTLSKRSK
In words: Trypanosoma cruzi tyrosyl tRNA synthetase (TcYRS) _High Tyrosine SOP. Note: in the data most compounds retested in dose-response had high values. It counts as functional. As to conditions: 30 µM.

Assay [9] deals with T4, Tyrosyl-tRNA synthetase, putative (Trypanosoma cruzi (strain CL Brener)). The assay can be described thus: Trypanosoma cruzi tyrosyl tRNA synthetase (TcYRS) SOP. It counts as functional. As to conditions: 30 µM.
The target of assay [10] is Chromo domain-containing protein 1 (Saccharomyces cerevisiae (strain ATCC 204508 / S288c) (Baker's yeast)) (UniProt P32657). The assay can be described thus: ScCHD-1 Enzyme Inhibition Assay. Note: in the data most compounds retested in dose-response had high values. As to conditions: 30 µM. It counts as functional.
Chromo domain-containing protein 1 (Saccharomyces cerevisiae (strain ATCC 204508 / S288c) (Baker's yeast)), sequence (P32657 whole entry, the tested form may be a part): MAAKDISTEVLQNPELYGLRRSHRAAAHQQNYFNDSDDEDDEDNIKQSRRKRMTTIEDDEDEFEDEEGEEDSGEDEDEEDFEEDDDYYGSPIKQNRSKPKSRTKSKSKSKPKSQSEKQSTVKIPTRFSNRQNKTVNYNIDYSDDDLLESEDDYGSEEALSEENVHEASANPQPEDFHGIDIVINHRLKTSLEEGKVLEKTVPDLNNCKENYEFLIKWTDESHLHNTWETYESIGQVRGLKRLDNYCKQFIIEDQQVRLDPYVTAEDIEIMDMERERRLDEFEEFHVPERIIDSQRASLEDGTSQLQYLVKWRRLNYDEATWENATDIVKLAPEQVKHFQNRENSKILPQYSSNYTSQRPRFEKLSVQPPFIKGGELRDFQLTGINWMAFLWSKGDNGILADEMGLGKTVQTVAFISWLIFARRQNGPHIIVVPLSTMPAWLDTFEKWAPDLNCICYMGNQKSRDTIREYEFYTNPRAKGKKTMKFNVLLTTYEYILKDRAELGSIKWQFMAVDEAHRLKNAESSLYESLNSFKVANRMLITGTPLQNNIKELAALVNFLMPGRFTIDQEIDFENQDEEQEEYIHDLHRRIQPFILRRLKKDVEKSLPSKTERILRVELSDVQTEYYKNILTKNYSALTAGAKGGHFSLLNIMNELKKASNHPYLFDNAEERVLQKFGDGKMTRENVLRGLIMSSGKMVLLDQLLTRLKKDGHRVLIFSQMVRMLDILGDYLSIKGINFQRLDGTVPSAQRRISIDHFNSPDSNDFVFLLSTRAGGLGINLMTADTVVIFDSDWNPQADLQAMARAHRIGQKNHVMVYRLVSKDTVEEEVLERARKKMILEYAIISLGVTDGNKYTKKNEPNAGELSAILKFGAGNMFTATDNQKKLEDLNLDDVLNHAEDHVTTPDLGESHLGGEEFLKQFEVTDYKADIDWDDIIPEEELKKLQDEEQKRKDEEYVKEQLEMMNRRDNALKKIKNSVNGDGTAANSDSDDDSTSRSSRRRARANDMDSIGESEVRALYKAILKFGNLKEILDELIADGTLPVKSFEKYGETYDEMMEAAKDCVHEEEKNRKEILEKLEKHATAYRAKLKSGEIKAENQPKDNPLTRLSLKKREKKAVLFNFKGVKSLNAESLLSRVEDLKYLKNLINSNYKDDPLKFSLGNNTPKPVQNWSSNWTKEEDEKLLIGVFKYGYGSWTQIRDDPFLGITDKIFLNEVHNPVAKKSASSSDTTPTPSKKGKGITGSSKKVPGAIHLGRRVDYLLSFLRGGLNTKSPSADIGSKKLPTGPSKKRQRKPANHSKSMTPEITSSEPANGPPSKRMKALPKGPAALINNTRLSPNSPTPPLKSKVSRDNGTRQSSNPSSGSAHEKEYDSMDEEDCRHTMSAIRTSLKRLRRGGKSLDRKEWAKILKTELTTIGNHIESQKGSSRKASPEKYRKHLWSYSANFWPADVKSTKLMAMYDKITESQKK

Protein translocase subunit SecA (Escherichia coli (strain K12)), sequence (P10408 whole entry): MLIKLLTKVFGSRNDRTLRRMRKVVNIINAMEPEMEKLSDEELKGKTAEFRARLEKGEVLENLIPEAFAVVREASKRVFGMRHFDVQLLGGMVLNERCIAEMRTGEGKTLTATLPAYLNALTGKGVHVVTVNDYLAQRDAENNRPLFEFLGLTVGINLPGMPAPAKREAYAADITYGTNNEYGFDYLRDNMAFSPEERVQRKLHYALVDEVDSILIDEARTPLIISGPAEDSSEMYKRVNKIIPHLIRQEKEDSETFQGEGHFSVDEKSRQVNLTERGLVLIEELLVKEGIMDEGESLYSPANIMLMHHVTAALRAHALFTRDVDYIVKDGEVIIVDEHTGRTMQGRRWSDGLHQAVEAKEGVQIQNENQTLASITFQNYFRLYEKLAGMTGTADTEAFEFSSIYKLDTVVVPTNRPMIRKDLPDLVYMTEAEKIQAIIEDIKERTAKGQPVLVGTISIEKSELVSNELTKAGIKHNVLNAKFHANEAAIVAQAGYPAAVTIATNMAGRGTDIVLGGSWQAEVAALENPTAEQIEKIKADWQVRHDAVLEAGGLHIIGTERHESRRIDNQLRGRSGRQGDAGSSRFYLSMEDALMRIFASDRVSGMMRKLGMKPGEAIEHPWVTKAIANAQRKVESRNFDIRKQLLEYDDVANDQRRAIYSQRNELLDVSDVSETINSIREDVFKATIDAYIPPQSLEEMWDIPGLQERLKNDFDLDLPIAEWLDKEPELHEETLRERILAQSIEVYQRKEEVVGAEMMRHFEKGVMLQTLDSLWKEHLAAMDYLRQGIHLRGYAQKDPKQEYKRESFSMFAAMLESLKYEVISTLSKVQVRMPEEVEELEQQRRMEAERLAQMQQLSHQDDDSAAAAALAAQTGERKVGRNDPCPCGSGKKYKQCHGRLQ
Sialic acid-binding Ig-like lectin 9 (Homo sapiens), sequence (Q9Y336 whole entry): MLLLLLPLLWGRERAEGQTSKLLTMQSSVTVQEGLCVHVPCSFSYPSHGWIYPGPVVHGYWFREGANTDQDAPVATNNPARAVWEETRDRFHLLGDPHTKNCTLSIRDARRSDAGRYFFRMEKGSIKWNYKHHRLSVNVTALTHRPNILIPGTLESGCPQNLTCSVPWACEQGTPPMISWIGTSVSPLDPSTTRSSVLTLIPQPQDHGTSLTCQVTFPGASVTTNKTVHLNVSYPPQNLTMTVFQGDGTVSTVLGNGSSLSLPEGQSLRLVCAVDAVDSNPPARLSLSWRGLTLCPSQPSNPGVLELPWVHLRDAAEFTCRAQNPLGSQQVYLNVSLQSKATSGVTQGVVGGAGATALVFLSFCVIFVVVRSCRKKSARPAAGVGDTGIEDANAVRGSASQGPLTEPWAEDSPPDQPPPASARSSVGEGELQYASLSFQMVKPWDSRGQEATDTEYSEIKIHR

For `O=C(c1cc2cc(F)ccc2[nH]1)N1CCC(Nc2cccnn2)CC1`, the Percent Effect in assay [1] was -5.68%; in assay [2], 7.79%; in assay [3], -3.05%; in [4], -8.21%; in assay [5], -12.9%; in assay [6], 10.7%. The Percent Effect in [7] was 14%; in assay [8] it was 0.98%; in assay [9] it was -2.35%; in assay [10] it was -5.32%.
As for `O=C1CC2(CCCNC2)C(=O)N1Cc1ccc(F)cc1` (stereo not given), the Percent Effect in assay [1] is -2.69%; in assay [2] it was 11.7%; in assay [3], -3.81%; in [4], -5.82%; in assay [5] it was 2.28%; in assay [6], 6.95%. For the same compound, the Percent Effect is 15.5% in assay [7], 0.966% in [8], -2.5% in assay [9] and -0.664% in [10].
As to `Cc1csc2ncc(-c3ccnc(N4CCN(C)CC4)n3)c(=O)n12`, the Percent Effect was -1.31% in assay [1]; 0% in assay [2]; -2.78% in [3]; -3.21% in [4]; -0.444% in assay [5]; -0.933% in assay [6]. Moreover, the Percent Effect in assay [7] is 0.181%; in [8] it was -3.68%; in [9] it was -10.3%; in assay [10], -10.1%.
Turning to `Cc1cc(C)n(C2CCCN(C(=O)COCC(F)(F)F)C2)n1` (stereo not given), the Percent Effect is -4.46% in assay [1]; 2.56% in assay [2]; 11.4% in assay [3]; 0.657% in assay [4]; 6.15% in assay [5]; -7.59% in [6]. Moreover, the Percent Effect was -11.3% in [7], 1.44% in [8], -1.21% in assay [9] and -0.331% in [10].
`O=C(O)c1cc(-c2cccnc2)cc(S(=O)(=O)N2CCCCCC2)c1`: the Percent Effect was -7.1% in assay [1]; 5.41% in assay [2]; 3.44% in assay [3]; -3.4% in assay [4]; 0.35% in assay [5]; 12.7% in assay [6]. For the same compound, the Percent Effect in assay [7] was 8.29%; in [8], 5.85%; in assay [9], -2.44%; in assay [10], -1.87%.
In the case of `c1cn2c(n1)CN(CC1CC1)CC(CN1CCOCC1)C2` (stereo not given), the Percent Effect in [1] was -6.5%; in assay [2], 9.09%; in [3], 6.06%; in assay [4], -2.24%; in [5] it was -2.43%; in assay [6], 11%. Besides, the Percent Effect in assay [7] is -10.6%; in assay [8] it was 17.4%; in assay [9] it was 12.8%; in [10], 0.532%.
As for `COCC(=O)N1CCC2(CCN(Cc3ccccn3)CC2)CC1`, the Percent Effect in assay [1] is -4.25%; in assay [2] it was 6.49%; in assay [3] it was 6.7%; in assay [4], 4.77%; in assay [5] it was 11.7%; in assay [6] it was 12.3%. The Percent Effect is -3.67% in assay [7], 1.58% in assay [8], 5.13% in [9] and 15% in assay [10].
For the compound `CC(C)c1cc(CNC(=O)N2CCC(Cc3cnn(C)c3)C2)on1` (stereo not given), the Percent Effect was -5.49% in assay [1]; 10.3% in assay [2]; -6.83% in [3]; 5.92% in [4]; -1.23% in assay [5]; 4.69% in assay [6]. For the same compound, the Percent Effect in assay [7] was 4.85%; in [8] it was 1.44%; in assay [9] it was 8.43%; in assay [10] it was -5.54%.
As for `COc1ccc(C(=O)N2C[C@@H](CN3CCOCC3)[C@@H](CO)C2)c(C)c1`, the Percent Effect was -3.12% in assay [1]; 0% in [2]; 14.3% in [3]; 7.47% in assay [4]; 6.64% in assay [5]; 1.71% in assay [6]. The Percent Effect in assay [7] was -27.6%; in assay [8] it was 1.6%; in assay [9], 9.76%; in [10] it was -1.95%.
In the case of `Cc1nc(CN2CCCC(CCc3c(F)cccc3F)C2)c[nH]1` (stereo not given), the Percent Effect in assay [1] was -4.35%; in assay [2] it was -13.5%; in assay [3], 23.7%; in assay [4] it was 9.6%; in assay [5] it was -6.64%; in [6], 1.37%. Also, the Percent Effect was 18.7% in assay [7], 5.85% in [8], 7.32% in [9] and 96.9% in [10].
Take `CN1CCN(C[C@@H]2CN(C(=O)c3ccccc3C#N)C[C@@H]2CO)CC1`: the Percent Effect is -3.4% in assay [1]; 10.8% in assay [2]; 10.3% in [3]; 7.86% in [4]; 0.35% in assay [5]; 3.42% in assay [6]. Further, the Percent Effect in assay [7] is 7.14%; in assay [8], 4.79%; in assay [9], 9.76%; in assay [10] it was 0.408%.
As to `O=S(=O)(C1CC1)N1CCC2(CC1)CC(Oc1cccnc1)CO2` (stereo not given), the Percent Effect in assay [1] was -7.74%; in assay [2], 9.09%; in assay [3] it was 4.03%; in assay [4] it was 2.43%; in [5], -3.24%; in [6] it was -1.15%. Also, the Percent Effect was -0.725% in assay [7], 3.68% in [8], 0% in assay [9] and -0.139% in [10].
